Reference: PubChem BioAssay (Tox21)
Results filed as inconclusive are left out. Calls of active or inactive are those of the source. Unless noted, calls follow the shape of the dose curve; as a rule, active = well fitted curve in the direction sought with a large enough effect in the repeat runs; inconclusive = weak or mixed curves; inactive = no such curve, though single readings can be large; an effect the other way counts as inactive or inconclusive.

Legend:
[1] = qHTS assay to identify small molecule antagonists of the estrogen related receptor (ERR) signaling pathway - cell viability counter screen (AID 1224818); also: series mostly up to about 46 µM
How it was run: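 ERR cells, 2,000 per well, compound added after 6 h and incubated 17.5 h at 37 C. Viability read by CellTiter-Fluor fluorescence after a further 30 min at 37 C.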

[2] = qHTS assay to identify small molecule antagonists of the estrogen related receptor (ERR) signaling pathway (AID 1224819; also: nearly all actives have a fitted effect of over 50% in size; also: potency is read from the fitted curve at half-maximal effect)
How it was run: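 ERR reporter cell line (NTP) plated at 2,000 cells/well, settled 6 h at 37C/5% CO2, then exposed to LOPAC compounds for 18 h at 37C. One-Glo luciferase luminescence read after 30 min at room temperature.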

[3] = qHTS assay to identify small molecule agonists of the estrogen related receptor (ERR) signaling pathway (AID 1224820); also: potency is read from the fitted curve at half-maximal effect
How it was run: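 Cells: ERR line from NTP, 2,000/well. Pre-incubation 6 h, 37 C/5% CO2. Compound (DMSO) pin transfer, 18 h 37 C. One-Glo, 30 min RT, luminescence.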

[4] = system: estrogen-related receptor alpha (ERRalpha) with PGC-1alpha coactivator, human; assay: qHTS assay to identify small molecule antagonists of the estrogen related receptor signaling pathway with the pleiotropic PPARgamma coactivator (PGC) (AID 1224821; calls by dose curve; also: nearly all actives have a fitted effect of over 50% in size; also: potency is read from the fitted curve at half-maximal effect)
How it was run: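 Luminescent read-out (One-Glo, 30 min at room temperature) following 18 h treatment of PGC/ERR cells at 37 C with compounds delivered in DMSO. Cells had settled 6 h at 37 C/5% CO2 before dosing.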

[5] = qHTS assay to identify small molecule antagonists of the estrogen related receptor signaling pathway with the pleiotropic PPARgamma coactivator (PGC) cell viability counter screen (AID 1224822; also: series mostly up to about 46 µM)
How it was run: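 PGC/ERR cells rested 6 h, then compound-treated 17.5 h at 37 C. CellTiter-Fluor added for 30 min at 37 C, viability measured by fluorescence intensity.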

[6] = qHTS assay to identify small molecule agonists of the estrogen related receptor signaling pathway with the pleiotropic PPARgamma coactivator (PGC) (AID 1224823); also: potency is read from the fitted curve at half-maximal effect
How it was run: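 Steps: plate PGC/ERR cells at 2,000 cells/well; incubate 6 h, 37 C/5% CO2; pin-transfer compounds (DMSO); incubate 18 h, 37 C; add One-Glo; 30 min RT; read luminescence.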

Measured: Potency

COc1cc2c(CCNC(C)=O)c[nH]c2cc1O
inactive: all assays above

Nc1ccc(N2C(=O)c3ccccc3C2=O)c(Cl)c1
inactive: all assays above

NCCCC(=O)O
inactive: all assays above

NCCCCCCCCCCN
inactive: all assays above

C[C@@H]1C(=O)NC2=Nc3cccc(Cl)c3CN21
inactive: all assays above

NCC(O)(CS(=O)(=O)O)c1ccc(Cl)cc1 (centres undefined)
inactive: all assays above

NS(=O)(=O)c1cccc2c1c([N+](=O)[O-])cc1nc(O)c(O)nc12
inactive: all assays above

CC(=O)NNC(=O)N1Cc2ccccc2Oc2ccc(Cl)cc21
inactive: all assays above

NC(Cc1cccc(-c2ccccc2CP(=O)(O)O)c1)C(=O)O (centres undefined)
inactive: all assays above

N[C@@H](Cc1ccc(F)cc1)C(=O)O
inactive: all assays above

NC(=O)c1ccc2[nH]ccc2c1
inactive: all assays above

NCCS(=O)O
inactive: all assays above

CNc1cc(NS(=O)(=O)c2ccc(N)cc2)nc(NC)n1
inactive: all assays above

COc1cccc(-c2cc(=O)c3ccccc3o2)c1N
active: [3] 1.96 µM | [6] 1.88 µM
inactive: all other assays above

NC1(C(=O)O)CCc2cc(C(=O)O)ccc21 (centres undefined)
inactive: all assays above

OC[C@H]1O[C@@H](n2cnc3c(NC4CCCC4)ncnc32)[C@H](O)C1O (some centres undefined)
active: [6] 3.1 µM
inactive: all other assays above

NC/C=C\C(=O)O
inactive: all assays above

CCCn1c(=O)c(C)cn2nc(N)nc12
inactive: all assays above

O=C(O)[C@H]1NCCC[C@H]1C(=O)O
inactive: all assays above

O=C1CCC(c2ccc(-n3ccnc3)cc2)=NN1
inactive: all assays above

O=C(O)C1CCCN(CCC=C(c2ccccc2)c2ccccc2)C1 (centres undefined)
inactive: all assays above

NC[C@@H]1O[C@H](c2ccccc2)Cc2c1ccc(O)c2O
inactive: all assays above

CC1CNCCN1S(=O)(=O)c1cccc2cnccc12 (centres undefined)
inactive: all assays above

[N-]=[N+]=Nc1ccc(C(=O)CSC[C@H](NC(=O)CC[C@H](N)C(=O)O)C(=O)NCC(=O)O)cc1
active: [2] 0.552 µM
inactive: all other assays above

CC(=O)NCCc1c[nH]c2ccc(O)cc12
inactive: all assays above

CN1CC(O)C(O)C(O)C1CO (centres undefined)
inactive: all assays above

CCCN(CCc1ccccc1)C1CCc2c(O)cccc2C1 (centres undefined)
inactive: all assays above

CC(=O)N[C@H](C(=O)O)C(C)(C)SN=O
inactive: all assays above

O=C(O)CCC(C(=O)O)N1C(=O)c2ccccc2C1=O (centres undefined)
inactive: all assays above

N#C/C(=C\c1ccc(O)c(O)c1)C(=O)c1ccc(O)c(O)c1
inactive: all assays above

CCN(CC)CCn1c(=O)c(Cc2ccc(OC)cc2)nc2ccccc21
inactive: all assays above

CCSC(=N)N
inactive: all assays above

CC(C)C[C@H](NC(=O)[C@H](O)[C@H](N)Cc1ccccc1)C(=O)O
inactive: all assays above

CC(C)NC[C@H](O)c1ccc(O)c(O)c1
inactive: all assays above

NC(=O)C(=O)O
inactive: all assays above

NS(=O)(=O)c1ccc(-n2nc(C(F)(F)F)cc2-c2ccc(Cl)cc2)cc1
inactive: all assays above

Nc1ncnc2c1ncn2C1CCCC1
inactive: all assays above

CCN1/C(=C/C(C)=O)Sc2ccc(OC)cc21
active: [2] 11.9 µM | [4] 5.11 µM
inactive: all other assays above

COc1ccc2c(c1)c(CC(=O)O)c(C)n2Cc1ccc(Cl)cc1
inactive: all assays above

O=c1ccn([C@@H]2O[C@H](COP(=O)(O)OP(=O)(O)O)[C@@H](O)[C@H]2O)c(=O)[nH]1
inactive: all assays above

C[N+](C)(C)CC=O
inactive: all assays above

NC1CCN(O)C1=O (centres undefined)
inactive: all assays above

CC(N)=NCCCC[C@@H](N)C(=O)O
not listed: [5]
inactive: all other assays above

Cc1cc2c(cc1Cl)N(C(=O)Nc1ccnc3ccccc13)CC2
inactive: all assays above

N=S(=O)(O)Cc1noc2ccccc12
inactive: all assays above

CC(O)C(O)[C@H]1CNc2nc(N)[nH]c(=O)c2N1 (some centres undefined)
inactive: all assays above

NC(=O)CC[C@H](N)C(=O)O
inactive: all assays above

NC1CONC1=O (centres undefined)
not listed: [5]
inactive: all other assays above

C=C/C(C)=C/[C@@]1(C)SC(=O)C(C)=C1O
inactive: all assays above

O=c1c(O)c(-c2cc(O)c(O)c(O)c2)oc2cc(O)cc(O)c12
inactive: all assays above

C[C@H]1CC2C3CCC4=CC(=O)C=C[C@]4(C)[C@@]3(Cl)[C@@H](O)C[C@]2(C)[C@@]1(O)C(=O)CO (some centres undefined)
inactive: all assays above

C=C(C)C1CC=C(C(=O)O)CC1 (centres undefined)
inactive: all assays above

COCc1nc2c([nH]1)c(=O)n(C)c(=O)n2CC(C)C
inactive: all assays above

O=C1/C(=C/c2ccsc2)CC/C1=C\c1cccs1
active: [3] 24.6 µM | [6] 21.1 µM
inactive: all other assays above

N[C@H](C(=O)O)c1cc(O)cc(O)c1
inactive: all assays above

CC(C)(C=O)Cc1cc(C(C)(C)C)c(O)c(C(C)(C)C)c1
inactive: all assays above
